PubChem BioAssay (NCATS)
“And” between values parts separate entries of the source, which are not always exact repeats. Identical values can stand only once. Inconclusive results are not listed. Unmarked numbers belong to inactive results. The source made the active and inactive calls. Calls come from the whole dose curve; as a rule, active = well fitted inhibition curve with a large enough effect; inconclusive = small, poorly fitted or top-dose-only effect; inactive = flat fitted curve, though single readings scatter.

Columns and labels:
CRL-7250 = normal cell line; experiment: Cytotoxic Profiling of Annotated Libraries Using Quantitative High-Throughput Screening (AID 1296008); settings: Five cell lines viability, CellTiter-Glo ATP luminescence, 48-72 h; max response: hits give low values
Summary of the method: (§1)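 Cells exposed to compounds for 48 or 72 hr at 37 degrees Celsius. Viability read as ATP-coupled luminescence with CellTiter-Glo after 10 min at room temperature.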

HEK293 = experiment: as above; settings: Five cell lines viability, CellTiter-Glo ATP luminescence, 48-72 h; max response: hits give low values
Summary of the method: as §1

HaCat [1] = experiment: as above; settings: Five cell lines viability, CellTiter-Glo ATP luminescence, 48-72 h; max response: hits give low values
Summary of the method: as §1

KB-3-1 = experiment: as above; settings: Five cell lines viability, CellTiter-Glo ATP luminescence, 48-72 h; max response: hits give low values
Summary of the method: as §1

NIH3T3 = experiment: as above; settings: Five cell lines viability, CellTiter-Glo ATP luminescence, 48-72 h; max response: hits give low values
Summary of the method: as §1

MCC-13 = experiment: qHTS assay to identify novel small-molecules to repurpose for Merkel cell carcinoma treatment (AID 1296009); settings: MCC and control cell lines, CellTiter-Glo viability, 72 h; series mostly up to 46 µM
Summary of the method: (§2)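 Cells were incubated with compound for 72 hr at 37 degree celsius before CellTiter-Glo addition. Luminescence was normalized with no-cell wells as full cytotoxicity and DMSO as baseline.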

MCC-26 = experiment: as above; settings: MCC and control cell lines, CellTiter-Glo viability, 72 h; series mostly up to 46 µM
Summary of the method: as §2

MKL-1 = experiment: as above; settings: MCC and control cell lines, CellTiter-Glo viability, 72 h; series mostly up to 46 µM
Summary of the method: as §2

HACAT [2] = experiment: as above; settings: MCC and control cell lines, CellTiter-Glo viability, 72 h; series mostly up to 44.8 µM
Summary of the method: as §2
% is set by controls: 0 for no effect and ±100 for the full control effect; potency is the fitted concentration of half-maximal effect.
Note: nearly all actives have a fitted effect of over 60% in size.

## NC(=O)Nc1cc(-c2cccc(F)c2)sc1C(=O)N[C@H]1CCCNC1
CRL-7250
  Potency: 4.69 µM (active) and 2.06 µM (active)
HEK293
  Potency: 148 nM (active) and 231 nM (active)
HaCat [1]
  Potency: 8.33 µM (active) and 1.3 µM (active)
KB-3-1
  Potency: 2.09 µM (active) and 1.03 µM (active)
NIH3T3
  Potency: 418 nM (active) and 291 nM (active)
MCC-13
  Potency: 14.8 µM (active)
MCC-26
  Potency: 11.8 µM (active)
MKL-1
  Potency: 3.32 µM (active)

## Nc1cc(C(F)(F)F)c(-c2cc(N3CCOCC3)nc(N3CCOCC3)n2)cn1
CRL-7250
  Potency: 2.06 µM (active)
HEK293
  Potency: 935 nM (active) and 2.31 µM (active)
HaCat [1]
  Potency: 1.18 µM (active) and 1.64 µM (active)
KB-3-1
  Potency: 743 nM (active) and 1.46 µM (active)
NIH3T3
  Potency: 1.05 µM (active) and 2.59 µM (active)
MCC-13
  Potency: 2.96 µM (active)
MCC-26
  Potency: 2.35 µM (active)
MKL-1
  Potency: 1.66 µM (active)

## CNC(=O)c1nn(C)c2c1C(C)(C)Cc1cnc(Nc3ccc(N4CCN(C)CC4)cc3)nc1-2
CRL-7250
  Potency: 46.9 nM (active) and 580 nM (active)
HEK293
  Potency: 1.16 µM (active)
HaCat [1]
  Potency: 1.66 µM (active) and 2.06 µM (active)
KB-3-1
  Potency: 3.32 µM (active) and 2.31 µM (active)
NIH3T3
  Potency: 1.3 µM (active)
MCC-13
  Potency: 5.9 µM (active)
MKL-1
  Potency: 4.69 µM (active)

## CC[C@@]1(O)C(=O)OCc2c1cc1n(c2=O)Cc2cc3cc(O)ccc3nc2-1
CRL-7250
  Potency: 1.3 µM (active) and 1.48 µM (active)
HEK293
  Potency: 73.1 nM (active) and 148 nM (active)
HaCat [1]
  Potency: 116 nM (active) and 743 nM (active)
KB-3-1
  Potency: 517 nM (active) and 1.05 µM (active)
NIH3T3
  Potency: 1.46 µM (active) and 662 nM (active)
MCC-13
  Potency: 0.118 µM (active)
MKL-1
  Potency: 0.0372 µM (active)

## CC(C)c1ccc(Cn2ccc3c4c(N)nc(NC5CC5)nc4ccc32)cc1
CRL-7250
  Potency: 3.32 µM (active)
HEK293
  Potency: 1.18 µM (active)
HaCat [1]
  Potency: 37.2 µM (active)
KB-3-1
  Potency: 1.32 µM (active)
NIH3T3
  Potency: 4.69 µM (active)
MCC-13
  Potency: 1.05 µM (active)
MCC-26
  Potency: 16.6 µM (active)
MKL-1
  Potency: 14.8 µM (active)

## CC(=O)OCC(=O)[C@@]1(O)[C@H](C)C[C@H]2[C@@H]3C=C(C)C4=Cc5c(cnn5-c5ccccc5)C[C@]4(C)[C@@H]3[C@@H](O)C[C@@]21C
CRL-7250
  Potency: 20.9 µM (active)
HEK293
  Potency: 13.2 µM (active)
HaCat [1]
  max response: -6.31%
KB-3-1
  outcome: inactive
NIH3T3
  Potency: 14.8 µM (active)
MCC-13
  Potency: inactive
MCC-26
  Potency: inactive
MKL-1
  Potency: inactive

## C1=CCOCc2cc(ccc2OCCN2CCCC2)Nc2nccc(n2)-c2cccc(c2)OCC1
CRL-7250
  Potency: 8.33 µM (active)
HEK293
  Potency: 3.32 µM (active)
HaCat [1]
  Potency: 4.69 µM (active)
KB-3-1
  Potency: 2.96 µM (active)
NIH3T3
  Potency: 7.43 µM (active)
MCC-26
  Potency: 9.35 µM (active)

## C[C@@H](Oc1cc(-c2cnn(C3CCNCC3)c2)cnc1N)c1c(Cl)ccc(F)c1Cl
CRL-7250
  Potency: 11.8 µM (active) and 20.6 µM (active) and 23.1 µM (active)
HEK293
  Potency: 4.18 µM (active) and 4.11 µM (active) and 5.8 µM (active)
HaCat [1]
  Potency: 13 µM (active) and 10.3 µM (active)
KB-3-1
  Potency: 6.51 µM (active)
NIH3T3
  Potency: 3.72 µM (active) and 2.91 µM (active) and 5.17 µM (active)
MCC-13
  Potency: inactive
MKL-1
  Potency: 13.2 µM (active)

## O=C(C=Cc1cccc(S(=O)(=O)Nc2ccccc2)c1)NO
CRL-7250
  Potency: 21.5 µM (active)
HEK293
  Potency: 19.1 µM (active)
HaCat [1]
  Potency: 15.2 µM (active)
KB-3-1
  Potency: 6.05 µM (active)
NIH3T3
  Potency: 10.8 µM (active)
MKL-1
  Potency: 7.62 µM (active)

## O=C(Cc1ccc(-c2ccc(OCCN3CCOCC3)cc2)cn1)NCc1ccccc1
CRL-7250
  Potency: 23.5 nM (active) and 1.3 µM (active)
HEK293
  Potency: 14.8 nM (active) and 184 nM (active)
HaCat [1]
  outcome: inactive
KB-3-1
  Potency: 26.4 nM (active) and 731 nM (active)
HACAT [2]
  Potency: inactive
MCC-13
  Potency: 0.0469 µM (active)
MCC-26
  Potency: 0.0935 µM (active)

## Cc1cc(Nc2nc(N[C@@H](C)c3ccc(F)cc3)c(C#N)cc2F)n[nH]1
CRL-7250
  Potency: 16.6 µM (active) and 7.31 µM (active)
HEK293
  Potency: 2.64 µM (active) and 1.3 µM (active)
HaCat [1]
  Potency: 2.59 µM (active)
KB-3-1
  Potency: 1.05 µM (active) and 731 nM (active)
NIH3T3
  Potency: 3.72 µM (active) and 4.11 µM (active)
MCC-26
  Potency: 7.43 µM (active)

## Clc1cccc(-n2nnnc2NCc2ccccc2Oc2ccccn2)c1Cl
CRL-7250
  outcome: inactive
HEK293
  max response: -13.7% and -15.5%
HaCat [1]
  max response: -3.03% and -4.47%
KB-3-1
  max response: -10.9% and -7.38%
NIH3T3
  outcome: inactive
MCC-13
  Potency: inactive
MCC-26
  Potency: inactive
MKL-1
  Potency: inactive

## Cc1nc(Nc2n[nH]c3c2CN(C(=O)N[C@H](CN(C)C)c2ccccc2)C3(C)C)c2sccc2n1
CRL-7250
  Potency: 1.18 µM (active) and 130 nM (active)
HEK293
  Potency: 20.9 nM (active) and 10.3 nM (active)
HaCat [1]
  Potency: 7.43 µM (active)
KB-3-1
  Potency: 2.35 µM (active) and 2.06 µM (active)
NIH3T3
  Potency: 1.16 µM (active)
MCC-26
  Potency: 14.8 µM (active)
MKL-1
  Potency: 1.48 µM (active)

## CCS(=O)(=O)c1cccc(-c2cc(C(=O)NC3CCN(C)CC3)c(C)c3[nH]c4ncc(C)cc4c23)c1
CRL-7250
  Potency: 1.28 µM (active)
HEK293
  Potency: 1.87 µM (active) and 2.02 µM (active)
HaCat [1]
  Potency: 4.18 µM (active) and 1.61 µM (active)
KB-3-1
  Potency: 1.18 µM (active) and 904 nM (active)
NIH3T3
  Potency: 10.5 µM (active) and 5.7 µM (active)
MCC-26
  Potency: 4.69 µM (active)
MKL-1
  Potency: 0.132 µM (active)
